Drawing on PubChem BioAssay (NCI), this text covers growth for 28 compounds.

The panel holds about 83,000 compounds, 20% with a hit somewhere; the sample as a whole holds those more often.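 Results are percent growth after 48 hours of single-concentration exposure. 100 means growth as in untreated cells, lower positive values show inhibition; negative values down to -100 show cell death.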 A number with no mark means an inactive call. Calls of active or inactive are those of the source. How the source made its calls: active means growth percent below 10; inactive means the rest.

Holding throughout (assay): NCI-60 one-dose screen, 48 h (100 = growth as untreated, 0 = no growth, -100 = all killed)
Details in all cases: 10 µM

For assay [1], the system named is RPMI-8226 leukemia.
Assay [2] relates to OVCAR-8 ovarian.
The test system of assay [3] is OVCAR-5 ovarian.
The subject of assay [4] is OVCAR-4 ovarian.
Assay [5] concerns SK-OV-3 ovarian.
For assay [6], the system named is IGROV1 ovarian.
In assay [7] the test system is OVCAR-3 ovarian.
Assay [8] relates to HS 578T breast.
Assay [9] relates to NCI/ADR-RES ovarian.
Assay [10] relates to T-47D breast.

Regarding `O=C(c1cccs1)c1ccccc1Cc1ccccc1`, the growth is 100% in [1]; 99% in assay [2]; 124% in assay [3]; 96.9% in assay [4]; 101% in assay [5]; 99.2% in [6]. The growth in assay [7] is 110%; in [8], 106%; in [9] it was 103%; in assay [10], 95%.
For `COc1ccc(-c2nn(-c3cccc(NC(=O)c4cccc(C(F)(F)F)c4)c3)cc2-c2ccncc2)cc1Cl`, the growth in assay [1] was 6.49% (active); in assay [2], 33%; in [3], 55.8%; in [4] it was 60.7%; in assay [5] it was 37.8%; in assay [6], 42.4%. The growth was 11.9% in [7], 24.9% in [8], 15.2% in assay [9] and 18.6% in assay [10].
Turning to `O=C(NC(Cc1ccc(O)cc1)C(=O)N=Nc1c(O)[nH]c2ccccc12)c1ccccc1` (stereo not drawn), the growth was 112% in assay [1]; 93.9% in assay [2]; 110% in assay [3]; 95.7% in assay [4]; 103% in assay [5]; 108% in assay [6]. Also, the growth in [7] is 103%; in assay [8], 101%; in assay [9], 98.7%; in assay [10], 107%.
With `O=C(Nc1cccc(-n2cc(-c3ccncc3)c(-c3ccc(O)c(Cl)c3)n2)c1)Nc1cccc(C(F)(F)F)c1`, the growth was -29.4% (active) in assay [1]; -49.9% (active) in assay [2]; 38.1% in [3]; 2.73% (active) in assay [4]; 4.94% (active) in assay [5]; -1.92% (active) in assay [6]. In addition, the growth in assay [7] is -6.21% (active); in [8] it was -4.27% (active); in assay [9], 11.4%; in assay [10], -23.6% (active).
In the case of `COc1ccc2c(c1OC)O/C(=C\c1ncc([N+](=O)[O-])n1C)C2=O`, the growth was 34.9% in assay [1]; -18.2% (active) in [2]; 53.7% in [3]; 78.9% in [4]; 24.8% in assay [5]; -14.8% (active) in [6]. Besides, the growth in assay [7] was -24.2% (active); in assay [8], 46.5%; in assay [9], 15.1%; in assay [10], 94.8%.
Take `O=C(Nc1cccc(-n2cc(-c3ccncc3)c(-c3cc(O)cc(Cl)c3)n2)c1)Nc1ccc(Cl)c(C(F)(F)F)c1`: the growth in assay [1] is 13.8%; in [2] it was 3.69% (active); in [3], 59.3%; in assay [4], 31.5%; in assay [5] it was 63.1%; in assay [6], 30.6%. In addition, the growth was 1.88% (active) in assay [7], 21.7% in assay [8], 41.5% in [9] and 25% in assay [10].
Take `COc1ccc(C2=Nc3c(C)nn(-c4ccccc4)c3NC(c3ccc(Oc4ccnc5cc(Cl)ccc45)c(OC)c3)C2)cc1` (stereo not drawn): the growth in [1] is 56.7%; in assay [2], 75.2%; in assay [3], 95.2%; in assay [4], 43%; in assay [5], 74.7%; in assay [6], 73.4%. Moreover, the growth is 79.9% in [7], 78.6% in assay [8], 79.9% in assay [9] and 61.9% in assay [10].
For `O=C(Nc1cccc(Br)c1)c1cc(=O)[nH]c2ccccc12`, the growth was 80.2% in [1]; 92.9% in [2]; 90.8% in assay [3]; 97.6% in [4]; 97.7% in assay [5]; 17.9% in assay [6]. The growth in [7] was 92.4%; in assay [8], 105%; in [10], 92.1%.
In the case of `Cc1ccc(CC#N)cc1C`, the growth in assay [1] was 134%; in assay [2] it was 78.3%; in assay [3] it was 88.8%; in assay [4] it was 109%; in assay [5] it was 117%; in assay [6] it was 74.9%. Moreover, the growth in [7] was 95.4%; in assay [8] it was 173%; in assay [9] it was 106%; in assay [10] it was 98.4%.
For `CN(Cc1ccccc1)Cc1ccc([N+](=O)[O-])cc1I`, the growth is 91.9% in [1]; 102% in assay [2]; 93.7% in assay [3]; 91% in [4]; 94.9% in assay [5]; 92.5% in [6]. Also, the growth is 98.9% in assay [7], 95.4% in assay [8], 103% in assay [9] and 93.9% in assay [10].
As to `Cc1occc1-c1nnc(SCC(=O)c2ccc(NC(=O)CC(C)C)cc2)o1`, the growth in [1] is 77.7%; in assay [2], 57%; in assay [3] it was 105%; in assay [4] it was 122%; in [5], 121%; in assay [6], 69.1%. Further, the growth in assay [7] was 104%; in [8], 119%; in [10], 102%.
Regarding `CCN(CC)CCOc1nc2cc(OC)c(OC)cc2c2c1-c1ccc(OC)cc1C2=O`, the growth in [1] was 49.2%; in [2], 52.9%; in assay [3] it was 111%; in assay [4], 61.5%; in assay [5], 77.3%; in [6], 60.4%. Besides, the growth in [7] was 80%; in assay [8], 89.6%; in assay [10] it was 107%.
Take `CCCCN(CCCC)c1cc(C(=O)CCCCCN)c2ccccc2n1`: the growth is -67.9% (active) in assay [1]; 9.35% (active) in assay [2]; 105% in [3]; 100% in assay [4]; 101% in assay [5]; -73.6% (active) in [6]. The growth in assay [7] is -96.9% (active); in assay [8], 96%; in [9], 71.6%; in assay [10], 92.9%.
As to `CC(=O)c1cc(Cl)ccc1O`, the growth is 105% in [1]; 109% in assay [2]; 94.3% in [3]; 120% in assay [4]; 111% in assay [5]; 116% in [6]. Besides, the growth in assay [7] is 102%; in assay [8] it was 104%; in assay [9] it was 104%; in [10], 99.7%.
For the compound `COc1ccc2c(c1)C(=O)c1c-2c(OCCN2CCCCC2)nc2ccc(OC)cc12`, the growth in assay [1] is 16.4%; in [2], 18.6%; in [3] it was 63.6%; in assay [4], 41.9%; in [5], 34.5%; in [6] it was 4.11% (active). Further, the growth in [7] was 22%; in assay [8] it was 57.8%; in assay [9] it was 26%; in [10], 36.6%.
Consider `CC(C)=CCc1cc(O)cc2c1OC(C=C(C)C)C1=C2C(=O)C2=C(NCCS2(=O)=O)C1=O` (stereo not drawn), for which the growth was 63.9% in assay [1]; 3.18% (active) in assay [2]; 41.3% in assay [3]; 1.98% (active) in assay [4]; 4.28% (active) in assay [5]; -22.3% (active) in [6]. The growth was -9.92% (active) in [7], 11.2% in assay [8] and -10% (active) in [10].
`COc1ccc2c(c1)O/C(=C\c1ccc([N+](=O)[O-])s1)C2=O`: the growth in assay [1] was 1.62% (active); in assay [2] it was 0.767% (active); in assay [3], 61.4%; in assay [4], -32.2% (active); in assay [5], 60.2%; in assay [6], -29.4% (active). Moreover, the growth is -30.5% (active) in assay [7], 18.3% in assay [8], 54.5% in assay [9] and 16% in [10].
On to `O=C(Nc1ccc(Cl)c(Cl)c1)Nc1c(Oc2ccc(Cl)c(Cl)c2)ccc(Cl)c1S(=O)(=O)O`, for which the growth in assay [1] is 14.9%; in [2] it was 27.7%; in [3] it was 53.7%; in [4], 65.6%; in [5] it was 22.4%; in [6], 30.4%. For the same compound, the growth in assay [7] was -9.85% (active); in assay [8] it was -5.79% (active); in assay [10], 51.4%.
For the compound `Nc1c(C(=O)Nc2cccc(F)c2)sc2nc3c(cc12)C(=O)CCC3`, the growth in assay [1] was 43.1%; in [2] it was 63.9%; in assay [3], 38.2%; in [4] it was 57.8%; in assay [5], 25.6%; in assay [6] it was 44.1%. Besides, the growth in [7] is -3.4% (active); in [8], 29.3%; in assay [10], 42.6%.
In the case of `Cc1nc2c(c(=O)[nH]1)OCN(Cc1ccccc1)C2`, the growth is 101% in assay [1]; 99.1% in [2]; 109% in [3]; 96.1% in assay [4]; 93.7% in assay [5]; 100% in assay [6]. Besides, the growth in assay [7] is 103%; in [8], 109%; in assay [9], 107%; in assay [10] it was 97.8%.
Regarding `COc1cc(/C=N/NC(=O)c2ccccc2Nc2cccc(C(F)(F)F)c2)cc(OC)c1OC`, the growth is 236% in [1]; 34.3% in assay [2]; 62.1% in assay [3]; 9.6% (active) in [4]; 16.1% in assay [5]; -17.1% (active) in assay [6]. The growth was -53.8% (active) in assay [7], 12.2% in [8], 12.6% in assay [9] and 29.6% in [10].
As to `O=C(Nc1cccc(Cl)c1)Nc1nccs1`, the growth in assay [1] is 91.1%; in [2], 97.9%; in [3], 109%; in assay [4], 90.6%; in assay [5], 100%; in [6], 97.5%. In addition, the growth in assay [7] was 114%; in assay [8] it was 115%; in assay [9] it was 91%; in assay [10] it was 73%.
For `Cn1c(C(N)=O)cc2c1-c1nc(Nc3ccccc3)ncc1CCC2`, the growth in assay [1] was 53.2%; in assay [2], 51%; in assay [3], 36.4%; in assay [4], 33.1%; in [5] it was 40.2%; in [6], 25.5%. In addition, the growth in assay [7] is 63.5%; in assay [8], 17.3%; in [9], 66.3%; in [10], 65.1%.
In the case of `Cc1nc2oc3ccccc3c(=O)c2cc1C(=O)NCc1ccccc1`, the growth was 80.4% in assay [1]; 90.4% in [2]; 81.8% in assay [3]; 67.9% in [4]; 110% in assay [5]; 102% in assay [6]. Besides, the growth in assay [7] was 93.3%; in assay [8] it was 105%; in [10] it was 53.9%.
Turning to `N=C(N)c1ccc(-c2ccc(-c3ccco3)o2)cc1`, the growth in [1] was 25.3%; in assay [2], 76.2%; in assay [3] it was 79%; in assay [4], 62.9%; in assay [5] it was 94.9%; in assay [6], 69.7%. The growth in [7] is 88.2%; in assay [8] it was 83.4%; in assay [9], 93.1%; in assay [10] it was 58.7%.
Take `Cc1cccc(Cl)c1NC(=O)c1ccc2nc(NC(=O)NC3CCN(C)CC3)sc2c1`: the growth in [1] is 87.7%; in assay [2], 94.6%; in assay [3], 71.1%; in assay [4] it was 99.5%; in assay [5] it was 61.8%; in [6], 86%. The growth was 116% in assay [7], 48.6% in assay [8], 106% in assay [9] and 66% in assay [10].
`Oc1[nH]c2cc(Cl)ccc2c1/C=c1/ccc2c(c1)N=C(c1cc(F)cc(F)c1)N=2`: the growth in assay [1] was -4.53% (active); in assay [2] it was 30.5%; in [3] it was 75.5%; in [4], 48.8%; in assay [5] it was 1.53% (active); in assay [6] it was 43%. Further, the growth was -50.4% (active) in assay [7], 17.3% in assay [8], 2.67% (active) in assay [9] and 30.9% in assay [10].
For `CC/C(=C(/c1ccc(OCCN(C)C)cc1)c1ccc(OC(=O)CCC(=O)c2c(C)[nH]c(/C=C3\N=C(c4ccc[nH]4)C=C3OC)c2C)cc1)c1ccccc1`, the growth is -22.3% (active) in assay [1]; 22.8% in [2]; 65.3% in assay [3]; 37.4% in [4]; 63.5% in assay [5]; 27.6% in assay [6]. Besides, the growth was 33% in assay [7], 8.4% (active) in assay [8], 20.7% in assay [9] and 22.7% in assay [10].
